We go through one compound from PubChem BioAssay.

Experiment [1] concerns Aerobactin synthetase IucA (Klebsiella pneumoniae). Put plainly: inhibition of K. pneumoniae IucA enzyme – biochemical, Tocris library, absorbance (AID 1345561; call rule not given here;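 further: 100% = enzyme without compound and 0% = no enzyme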). As to conditions: purified IucA enzyme assay, absorbance (OD) read-out; stronger effect = lower value;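 tested at 8 µM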.
The nature of experiment [2]: viability loss in pontine glioma line – cell-based, SU-DIPG-XVII, MIPE5.0, CellTiter-Glo, qHTS, dose response (AID 1347060).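 Further: cells exposed to compound for 48 hours before viability readout.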 As to conditions: CellTiter-Glo ATP luminescence.
A short description of experiment [3]: viability loss in pontine glioma line – cell-based, SU-DIPG-XIII, MIPE5.0, CellTiter-Glo, qHTS, dose response (AID 1347064; cut-off not given, nearly all actives have AC50 up to about 23 µM;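 further: cells exposed to compound for 48 hours before the viability read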). As to conditions: CellTiter-Glo ATP luminescence. Background: In ATP-based viability assays light output follows the ATP content of the culture.
Experiment [4] can be described thus: viability loss in pontine glioma line – cell-based, SU-DIPG-XXV, MIPE5.0, CellTiter-Glo, qHTS, dose response (AID 1347065).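 Further: cells exposed to compound for 48 hours before ATP readout.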 As to conditions: CellTiter-Glo ATP luminescence.
Experiment [5] can be described thus: growth inhibition of DIPG cells – cell-based, MIPE4.0 library, CellTiter-Glo luminescence, qHTS (AID 1347066; cut-off not given, nearly all actives have AC50 up to about 30 µM;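 further: cells exposed to compound for 48 hours before readout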). As to conditions: SU-DIPG-VI viability, CellTiter-Glo ATP luminescence.
Experiment [6] is described as follows: JHH-DIPG-1 glioma cell viability, MIPE5.0 library, CellTiter-Glo luminescence, qHTS (AID 1347067).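 Further: cells exposed to compound for 48 hours before readout.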 As to conditions: JHH-DIPG-1 glioma viability, CellTiter-Glo ATP luminescence.
Experiment [7] is described as follows: viability loss with induced miR-34 in A549 – imaging, A549 dox-inducible miR-34, nuclei and caspase counts, primary screen (AID 1347080;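 active means compounds whose cell count with miR-34 switched on is under 0.7 times the count with it off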). As to conditions: A549 miR-34 inducible, Hoechst nuclei count, 48 h.
Experiment [8] can be described thus: compounds altering HSF1 focus formation in cells – imaging, Selleck Cancer Library (AID 1347162; in the data active means plate-normalised HSF1 focus index below about 0.46). As to conditions: human cells, HSF1 nuclear foci imaging, at 10 µM; SSMD: measured here: HSF1 foci SSMD mean; cell count: measured here: cell number; plate-normalised HSF1 focus index: stronger effect = lower value.
Experiment [9] in a line: galactose survival enhancers in mitochondrial complex I cybrids – cell-based, galactose medium, ATP luminescence, primary screen (AID 1645843;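 active means z-score of at least 1.8 in each of two replicates, scored against plate mean and spread of sample wells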;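 further: positive z means more ATP and so rescue of galactose-driven cybrid death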). As to conditions: complex I mutant cybrid cells, 72 h, stronger effect = higher value.

Records with an inconclusive call do not appear. Active and inactive are the calls of the source. Unless noted, cut-off not given; nearly all actives show AC50 up to about 26 µM.

In general, remaining activity refers to the signal under treatment as a percentage of the control signal. Usually AC50 stands for the concentration giving half of the maximal activity seen. As for `COc1ccc(CCN(C)CCCOc2ccc(S(=O)(=O)c3c(C(C)C)c4ccccc4n3C)cc2)cc1OC`, the remaining activity in experiment [1] was 115% (inactive). In addition, the AC50 in [2] was 18.6 µM (active); in [3], 23.5 µM (active); in experiment [4], 9.34 µM (active); in experiment [6] it was 10.5 µM (active). The compound was classed as inactive in [5]. Moreover, the fold change in [7] (stronger effect = lower value, cell number ratio, induced over uninduced) was 1.02 (inactive); in experiment [7] (measured here: relative caspase fold change +Dox/-Dox) it was 0.864. For the same compound, the cell count turned out to be 222 in experiment [7] (measured here: total cells with miR-34 induction, stronger effect = lower value); 219 in experiment [7] (measured here: total cells without miR-34 induction); 5740 in experiment [8]. The SSMD in experiment [8] was -4.23. In addition, the plate-normalised HSF1 focus index in [8] was 0.749 (inactive). Further, the z-score in experiment [9] was -1.04 (inactive).
